aSyn 5UTR act: Activators via SNCA 5'UTR binding, MLPCN. alpha-synuclein 5'UTR reporter, activators screen. activity score, % (tested at 7.5 µM), hits read low. 300,000 tested, 7.1% active; in the data active = activity score below about -60%
Large screens that a line does not name were inactive. Only a sample is shown.

COc1cccc(NC(=O)C(=O)NCCCN2CCCC2=O)c1	aSyn 5UTR act -65
COc1cc(/C=N/NC(=O)c2ccccn2)cc2c1OCO2	aSyn 5UTR act -95
O=C(CCl)N(c1ccccc1)C1CCCCC1	none
Cc1nc2ccccc2c(=O)n1NC(=O)/C=C/c1ccccc1Cl	aSyn 5UTR act -138
COc1ccc(/C=C2\COc3ccccc3C2=O)c(OC)c1	aSyn 5UTR act -140
O=C(NCc1ccccc1)c1cccc(COc2ccccc2Cl)c1	aSyn 5UTR act -87
CCOc1ccc(Nc2c3ccccc3nc3ccccc23)cc1	aSyn 5UTR act -94.3
CC(C)(C)SCCNC(=O)/C=C/c1ccccc1	aSyn 5UTR act -113.0
O=C(NCc1ccccc1)c1c[nH]c2cc3c(cc2c1=O)OCCO3	aSyn 5UTR act -183
CCCC1CCc2c(sc(NC(=O)c3cccs3)c2C(N)=O)C1 (stereo not drawn)	aSyn 5UTR act -99.0
O=C(N/N=C/c1cccc(Cl)c1)c1c(O)c2c([nH]c1=O)CCCC2	aSyn 5UTR act -100
CCCn1c(CNc2ccc(Br)cc2)nc2ccccc21	aSyn 5UTR act -119
Cc1ccc(C(=O)/C=C2\NCC(C)NC2=O)cc1 (stereo not drawn)	none
NCCCn1c(C(=O)c2cc(Cl)c(N)c(Cl)c2)c2ccc([N+](=O)[O-])cc2[n+]1[O-]	none
O=[N+]([O-])c1nn(-c2ccc3c(c2)OCCO3)n(O)c1=Nc1ccccc1	none
COC(=O)Cc1[nH]n(-c2nc3ccccc3s2)c(=O)c1C(C)=Nc1ccc(C)cc1	none
Cc1ccc(-n2c(C(C)C)nc3oc4ccccc4c(=O)c3c2=O)cc1	aSyn 5UTR act -111
Cc1ccc(N=Nc2cc(C)ccc2N)cc1	none
CC(=O)Nc1cccc(NC(=O)C(=O)Nc2ccc3c(c2)N(C(=O)C2CC2)CCC3)c1	aSyn 5UTR act -92
C[C@H]1COC2=C1C(=O)C(=O)c1c2ccc2c1CCCC2(C)C	none
Oc1c(C=Nc2ccccc2)sc2ccccc12	aSyn 5UTR act -65
Cc1cc(/C=C2/C(=O)N(C)C(=S)N2C)c(C)n1C1CC1	aSyn 5UTR act -140.2
C/C(=N/NC(=O)c1ccco1)c1cccc(NC(=O)c2ccc(C)s2)c1	aSyn 5UTR act -143
CCOC(=O)c1cnc2c(-c3ccc(Cl)cc3)cnn2c1C	aSyn 5UTR act -97.6
CCc1nc2oc3ccccc3c(=O)c2c(=O)n1-c1ccc(C)cc1	aSyn 5UTR act -139
C#CCN1C(=O)S/C(=C\c2ccc(-c3ccc(Cl)c(C(=O)O)c3)o2)C1=O	aSyn 5UTR act -92.7
COc1ccc(Cc2nc3ccc(C(=O)NCCSC)cc3o2)cc1	aSyn 5UTR act -97.5
O=[N+]([O-])c1cc(-c2nnc(-c3ccccc3)o2)ccc1Oc1ccc(Cl)cc1	aSyn 5UTR act -95.3
Cc1ccccc1OCc1nc(-c2cccnc2)no1	aSyn 5UTR act -71
CC1=NN(c2ccccc2)C(=O)/C1=C/c1c(O)n(-c2ccc(F)c(Cl)c2)[nH]c1=O	aSyn 5UTR act -105
CCS(=O)(=O)N1Cc2ccccc2CC1C(=O)Nc1ccc(F)c(F)c1F (stereo not drawn)	aSyn 5UTR act -62
O=C(c1cc(-c2ccccc2)on1)N1CCCCCC1	aSyn 5UTR act -199.9
CC(=O)Nc1nc2ccc(Br)cc2s1	aSyn 5UTR act -107
CCCn1nnc(NC(=O)c2cccc(OCC)c2)n1	aSyn 5UTR act -141
COc1ccc(-c2nc(C#N)c(NCC3CCCO3)o2)cc1OC (stereo not drawn)	aSyn 5UTR act -74.3
COc1ccc(/C=C/C(=O)c2ccc[nH]2)c(OC)c1OC	aSyn 5UTR act -194
Cc1cccc(-n2ccnc2SCC(=O)Nc2nccs2)c1	aSyn 5UTR act -132
Cc1ccc(C)c(S(=O)(=O)NC(C)C(=O)Nc2ccc(-c3nc4ccccc4s3)cc2)c1 (stereo not drawn)	aSyn 5UTR act -108
CCCn1nnc(NC(=O)c2ccc(Cl)cc2Cl)n1	aSyn 5UTR act -115
N/C(=N\OC(=O)/C=C/c1ccccc1)c1ccccn1	aSyn 5UTR act -99
C/C(=N\Nc1cc(C)nc(-c2ccccc2O)n1)c1ccccc1	aSyn 5UTR act -65
O=[N+]([O-])c1ccc(N=Nc2c(Cl)cc(O)cc2Cl)cc1	none
COC(=O)c1cnn(-c2nc(-c3ccccc3)cs2)c1N	aSyn 5UTR act -170.6
CCc1ccc2nc(N3C(=O)C(O)=C(C(=O)c4ccco4)C3c3cccs3)sc2c1 (stereo not drawn)	aSyn 5UTR act -102
Cn1c(=O)c(/C=C/c2ccccc2)nc2ccccc21	aSyn 5UTR act -291
N#C/C(=N\Nc1ccc(Br)cc1)C(=N)N1CCOCC1	aSyn 5UTR act -123
O=C(Nc1ccc(Cl)cn1)Nc1ccc(Cl)cn1	aSyn 5UTR act -77
Cc1ccc2nc(NC(=O)COC(=O)c3ccco3)sc2c1	aSyn 5UTR act -97
Cn1ncc(Cl)c1C(=O)Nc1ccc(Cl)cn1	aSyn 5UTR act -114
Cc1cc(/C(N)=N/OC(=O)c2ccc(Cl)cc2)no1	aSyn 5UTR act -201
COCCn1c(C)cc(/C=C2/SC(=O)N(C(C)C(=O)OC)C2=O)c1C (stereo not drawn)	aSyn 5UTR act -154
Clc1ccc(/C=N/Nc2ccccn2)cc1	aSyn 5UTR act -163
Cc1cccc(Nc2nc3c(s2)CCCC3)c1	aSyn 5UTR act -257
O=C(c1cc(-c2ccc(Cl)cc2Cl)on1)N1CCOCC1	none
CC1(C)C=Cc2cc3ccc(=O)oc3cc2O1	aSyn 5UTR act -111
CCOc1ccc2nc(NC(=O)CSc3nnc(-c4ccncc4)n3CC3CCCO3)sc2c1 (stereo not drawn)	aSyn 5UTR act -76
COc1cccc(C(=O)/C=C2\Sc3ccccc3N2C)c1	aSyn 5UTR act -131
Cc1oc2c(c1C(=O)NCc1cccnc1)C(=O)c1ccccc1C2=O	none
Cc1ccsc1/C=N/Nc1nc2ccccc2s1	aSyn 5UTR act -148
Cc1ccsc1/C=N\NC(=O)c1ccc2c(c1)OCO2	aSyn 5UTR act -97
O=C(NCCc1ccc2c(c1)OCCO2)c1ccccc1F	aSyn 5UTR act -110
CCC(=O)Nc1nnc(/C=C/c2ccccc2)s1	aSyn 5UTR act -138
CCOC(=O)c1ccc(OS(=O)(=O)c2ccccc2)c(OC)c1	aSyn 5UTR act -195
CC1=CC(C)=Nc2ccc(C)cc2N1	aSyn 5UTR act -63
Cc1ccc(N=C2NC(=O)/C(=C\c3ccco3)S2)cc1	aSyn 5UTR act -74
CCN(CC)c1ccc2c(cc1=O)[C@@H](NC)CCc1cc(OC)c(OC)c(OC)c1-2	none
CCc1ccc2nc3nc(C)cc(C)c3c(N)c2c1	aSyn 5UTR act -391
Cc1ccn(C(=O)c2ccc(NC(=O)C3CCCCC3)cc2)n1	aSyn 5UTR act -70.4
Fc1ccc(-c2cnn3c(-c4ccncc4)ccnc23)cc1	aSyn 5UTR act -69.4
COc1cccc(-c2nnc(-c3ccc(C(F)(F)F)cc3)o2)c1	aSyn 5UTR act -145.3
Cc1ccc(NC(=O)c2ccc(NCCN)c([N+](=O)[O-])c2)cc1Cl	aSyn 5UTR act -85.1
Cc1ccc(C(=O)Nc2nccs2)cc1	aSyn 5UTR act -124.0
CCCCOC(=O)Nc1nnc(C(C)C)s1	aSyn 5UTR act -127
O=C1NC(=O)/C(=C/c2ccc(O)cc2)S1	aSyn 5UTR act -91
Cc1ccc(C=Nc2ccccc2C(=O)Nc2ccccc2)cc1	aSyn 5UTR act -77.2
CCN1CCc2c(sc(NC(=O)c3ccc(S(=O)(=O)N4CCOCC4)cc3)c2C(=O)OC)C1	aSyn 5UTR act -71.4
O=C(Nc1ccccc1F)c1coc(=O)c(Br)c1	aSyn 5UTR act -62
Cc1ccc(/C=N/NC(=O)c2ccc(Br)o2)s1	aSyn 5UTR act -111
CCOc1ccc(/C=N/NC(=O)c2ccccc2NC(=O)c2ccc(OC)cc2)cc1	aSyn 5UTR act -71.4
Clc1ccc(-n2nnc(-c3cccnc3Cl)n2)cn1	aSyn 5UTR act -130
COc1ccc(Cc2nc3ccc(C(=O)NCC(C)(C)OC)cc3o2)cc1	aSyn 5UTR act -116.0

Compound activity as filed in PubChem BioAssay.
